# Laboratory results reported in PubChem BioAssay (NCATS).
# Records with an inconclusive call do not appear. A number with no mark means an inactive call. Calls of active or inactive are those of the source. Calls come from the whole dose curve; as a rule, active = well fitted cell-killing curve with a large enough effect; inconclusive = small, poorly fitted or top-dose-only effect, or effect the other way; inactive = flat fitted curve, though single readings scatter.
# System: SKOV3
# Experiment: Primary qHTS to identify gynecologic anti-cancer compounds using libraries of approved drugs and bioactive compounds (AID 1345084); note: nearly all actives have a fitted effect of over 55% in size
# Conditions: Gynecologic cancer cell panel viability, ATPlite luminescence, 48 h; series mostly up to 57.5 µM; activity change, negative = cytotoxicity: at the top concentration
# In short: (§1)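 Five-concentration response, 48 h; readout is ATP-driven luciferase luminescence.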
# % is set by controls: 0 for no effect and ±100 for the full control effect; potency is the fitted concentration of half-maximal effect.
SMILES,"activity change, negative = cytotoxicity",Potency
Cc1ccccc1C(=O)c1ccc(Nc2ccc(Br)cc2N)cc1Cl,-27.4%,
Cc1cnc(CNC(=O)c2c(=O)c3ccc(N4CCCN(C)CC4)nc3n3c2sc2ccccc23)cn1,-5.43% [at 11.6 µM],
CCCCC(F)(F)[C@@]1(O)CC[C@H]2[C@H](CC(=O)[C@@H]2CCCCCCC(=O)O)O1,9.85%,
Cc1c(C(=O)Nc2ccc(N3C[C@@H](C)O[C@@H](C)C3)nc2)cccc1-c1ccc(OC(F)(F)F)cc1,7.14%,
CNC(=O)c1cc(Oc2ccc(NC(=O)Nc3ccc(Cl)c(C(F)(F)F)c3)c(F)c2)ccn1,-5.28%,
C[C@@H]1C[C@H]2[C@@H]3CCC4=CC(=O)C=C[C@]4(C)[C@@]3(F)[C@@H](O)C[C@]2(C)[C@@]1(O)C(=O)CO,11.7%,
CCCCC[C@H](O)C=C[C@H]1[C@H](O)CC(=O)[C@H]1CC=CCCCC(=O)O,32.6%,
O=C(Nc1cccc2c(=O)cc(-c3nn[nH]n3)oc12)c1ccc(OCCCCc2ccccc2)cc1,14.7%,
CC1(C)CC(=O)c2c(C(F)(F)F)nn(-c3ccc(C(N)=O)c(NC4CCC(O)CC4)c3)c2C1 (stereo not drawn),,0.398 µM (active)
COc1ccnc(CS(=O)c2nc3ccc(OC(F)F)cc3[nH]2)c1OC (stereo not drawn),-8.12%,
CN1C(=O)C(Cc2c[nH]c3ccccc23)NC1=S (stereo not drawn),0% [at 25.3 µM],
CNc1nc(Nc2ccc(C(=O)N3CCOCC3)cc2OC)ncc1Cl,19.2%,
O[C@@H](COc1cccc2ncccc12)CN1CCN(C2c3ccccc3[C@@H]3[C@H](c4ccccc42)C3(F)F)CC1 (stereo partly drawn),-12%,
CC[C@H](CC#N)OC(=O)N[C@@H](C)c1cccc(NC(=O)Nc2ccc(-c3cnco3)c(OC)c2)c1,,6.31 µM (active)
NS(=O)(=O)c1cc(Cl)c(Cl)c(S(N)(=O)=O)c1,10.1%,
NC(=O)c1ccc(N(C(N)=O)c2c(F)cccc2F)nc1-c1ccc(F)cc1F,-0.79%,

SMILES,"activity change, negative = cytotoxicity",Potency
O=C(CCCN1CCN(c2ccc(F)cc2)CC1)NC1c2ccccc2CSc2ccccc21 (stereo not drawn),-2.05%,
N#Cc1ccc(Oc2ccc3c(c2)COB3O)cc1,-0.984%,
CN(C)CCN(Cc1ccc(Cl)cc1)c1ccccn1,10.3%,
CC(C)(O)CC(=O)NCCn1ccc2ncnc(Nc3ccc(Oc4cccc(C(F)(F)F)c4)c(Cl)c3)c21,,22.4 µM (active)
O=C(Nc1ccc(OC(F)(F)F)cc1)c1sccc1NCc1ccnc2ccccc12,-6.69%,
CC1CCN(c2cc(N3CCN(C)CC3)ccc2NC(=O)c2cc(C#N)c[nH]2)CC1,3.66%,
CNC(=O)c1ccc2c(C(=Nc3cccc(CN(C)C)c3)c3ccccc3)c(O)[nH]c2c1,-26%,
Cc1ccccc1-n1c(Cn2nc(-c3cccc(O)c3)c3c(N)ncnc32)nc2cccc(C)c2c1=O,-8.63%,
O=C1NC(=O)C(c2cnc3ccccn23)=C1c1cn2c3c(cccc13)CN(C(=O)N1CCOCC1)CC2,,1.41 µM (active)
Cc1ccc2c(c1)C(=O)[C@]1(O)CCN(c3ccccc3)C1=N2,7.95%,
Nc1[nH]nc2nnc(-c3c(-c4ccccc4)nn4ccccc34)cc12,-12.2%,
N#CC1(c2cccc(C(=O)Nc3cc(Oc4ccc5nc(NC(=O)C6CC6)sc5n4)ccc3F)c2Cl)CC1,,20 µM (active)
COc1nccc(-c2c(-c3ccc(F)cc3)ncn2C2CCC(O)CC2)n1 (stereo not drawn),0.776%,
COc1nccc(-c2c(-c3ccc(F)cc3)ncn2C2CCNCC2)n1,6.11%,
CN1CCN(c2cccc(Nc3nc4c(-c5ccc(S(C)(=O)=O)cc5)cccn4n3)c2)CC1,,2.82 µM (active)

# System: Tov-21-G
# Experiment: as above
# Conditions: Gynecologic cancer cell panel viability, ATPlite luminescence, 48 h; series mostly up to 57.5 µM; activity change, negative = cytotoxicity: at the top concentration
# In short: as §1
SMILES,"activity change, negative = cytotoxicity",Potency
Cc1ccccc1C(=O)c1ccc(Nc2ccc(Br)cc2N)cc1Cl,-13.9%,
Cc1cnc(CNC(=O)c2c(=O)c3ccc(N4CCCN(C)CC4)nc3n3c2sc2ccccc23)cn1,-27.4% [at 11.6 µM],
CCCCC(F)(F)[C@@]1(O)CC[C@H]2[C@H](CC(=O)[C@@H]2CCCCCCC(=O)O)O1,-0.593%,
Cc1c(C(=O)Nc2ccc(N3C[C@@H](C)O[C@@H](C)C3)nc2)cccc1-c1ccc(OC(F)(F)F)cc1,0.456%,
CNC(=O)c1cc(Oc2ccc(NC(=O)Nc3ccc(Cl)c(C(F)(F)F)c3)c(F)c2)ccn1,-20.7%,
C[C@@H]1C[C@H]2[C@@H]3CCC4=CC(=O)C=C[C@]4(C)[C@@]3(F)[C@@H](O)C[C@]2(C)[C@@]1(O)C(=O)CO,9.2%,
CCCCC[C@H](O)C=C[C@H]1[C@H](O)CC(=O)[C@H]1CC=CCCCC(=O)O,0.803%,
O=C(Nc1cccc2c(=O)cc(-c3nn[nH]n3)oc12)c1ccc(OCCCCc2ccccc2)cc1,-1.41%,
CC1(C)CC(=O)c2c(C(F)(F)F)nn(-c3ccc(C(N)=O)c(NC4CCC(O)CC4)c3)c2C1 (stereo not drawn),,0.355 µM (active)
COc1ccnc(CS(=O)c2nc3ccc(OC(F)F)cc3[nH]2)c1OC (stereo not drawn),-1.52%,
CN1C(=O)C(Cc2c[nH]c3ccccc23)NC1=S (stereo not drawn),0.413% [at 25.3 µM],
CNc1nc(Nc2ccc(C(=O)N3CCOCC3)cc2OC)ncc1Cl,10.9%,
O[C@@H](COc1cccc2ncccc12)CN1CCN(C2c3ccccc3[C@@H]3[C@H](c4ccccc42)C3(F)F)CC1 (stereo partly drawn),,inactive
CC[C@H](CC#N)OC(=O)N[C@@H](C)c1cccc(NC(=O)Nc2ccc(-c3cnco3)c(OC)c2)c1,,1.26 µM (active)
NS(=O)(=O)c1cc(Cl)c(Cl)c(S(N)(=O)=O)c1,11.4%,
NC(=O)c1ccc(N(C(N)=O)c2c(F)cccc2F)nc1-c1ccc(F)cc1F,3.7%,
O=C(CCCN1CCN(c2ccc(F)cc2)CC1)NC1c2ccccc2CSc2ccccc21 (stereo not drawn),-4.82%,
N#Cc1ccc(Oc2ccc3c(c2)COB3O)cc1,-0.89%,
CN(C)CCN(Cc1ccc(Cl)cc1)c1ccccn1,-1.25%,
CC(C)(O)CC(=O)NCCn1ccc2ncnc(Nc3ccc(Oc4cccc(C(F)(F)F)c4)c(Cl)c3)c21,-16.3%,
O=C(Nc1ccc(OC(F)(F)F)cc1)c1sccc1NCc1ccnc2ccccc12,0.379%,
CC1CCN(c2cc(N3CCN(C)CC3)ccc2NC(=O)c2cc(C#N)c[nH]2)CC1,4.39%,
CNC(=O)c1ccc2c(C(=Nc3cccc(CN(C)C)c3)c3ccccc3)c(O)[nH]c2c1,-23.5%,
Cc1ccccc1-n1c(Cn2nc(-c3cccc(O)c3)c3c(N)ncnc32)nc2cccc(C)c2c1=O,-1.11%,
Nc1[nH]nc2nnc(-c3c(-c4ccccc4)nn4ccccc34)cc12,-0.623%,
N#CC1(c2cccc(C(=O)Nc3cc(Oc4ccc5nc(NC(=O)C6CC6)sc5n4)ccc3F)c2Cl)CC1,,3.98 µM (active)
COc1nccc(-c2c(-c3ccc(F)cc3)ncn2C2CCC(O)CC2)n1 (stereo not drawn),-10.3%,
